Screening results: PubChem, National Center for Advancing Translational Sciences (NCATS)
This is one part of a sample in which hits are shown more often than they occur.
TbPYK inhibitor: blocks Trypanosoma brucei pyruvate kinase. Q57TT1. TbPYK enzyme, Kinase-Glo Plus ATP luminescence, 45 min. Potency, µM (top dose mostly 76.8 µM), inactives show at the highest dose activity, negative = inhibition, hits mostly inhibitors. 410,000 compounds, 0.12% hits; note: potency is the fitted concentration of half-maximal effect; % is set by controls: 0 for no effect and ±100 for the full control effect; nearly all actives have a fitted effect of over 50% in size
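Readout: single end-point luminescence (Kinase-Glo Plus, 10 min). Reaction conditions were TbPYK/substrate plus 130 uM ADP, 45 min at RT, pH 7.2 TEA buffer. No-enzyme wells served as controls, and data were normalized before concentration-response fitting.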
Cycloheximide cs: affects cycloheximide protein synthesis inhibition readout, counter-screen; cell reporter, cycloheximide protein synthesis inhibition counterscreen; max response, %; 300,000 compounds, 12% hits; in the data active = max response mostly above about 13%, no sharp cut-off; inactive = mostly below about 14%; note: read at 38.3 µM for the half of the compounds with a filed dose; 0% is about no effect
Sm TGR block: inhibitors of Schistosoma mansoni thioredoxin glutathione reductase | purified TGR, DTNB reduction, TNB absorbance 405 nm | 360,000 compounds, 3% hits | Q962Y6 | Potency, µM (titrated, usually from 114 µM), without a hit: at the top dose activity change, negative = inhibition, hits mostly inhibitors; note: potency is the fitted concentration of half-maximal effect; % is set by controls: 0 for no effect and ±100 for the full control effect; nearly all actives have a fitted effect of over 60% in size
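Kinetic colorimetric format: TGR-catalysed, NADPH-driven DTNB reduction monitored via TNB absorbance. Enzyme dispensed at 20 nM; compound exposure 15 min at room temperature before reaction start.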
LmPK inh: blocks Leishmania mexicana pyruvate kinase activity; 290,000 compounds, 0.37% hits; purified LmPK, Kinase-Glo ATP luminescence, 1 h; Q27686; Potency, µM (top dose mostly 57.5 µM), for inactives: top-dose activity change, negative = inhibition, most hits filed as inhibitors; note: potency is the fitted concentration of half-maximal effect; % is set by controls: 0 for no effect and ±100 for the full control effect
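Purified LmPK (0.1 nM) converted ADP (0.1 mM) to ATP with PEP (0.5 mM) in imidazole buffer pH 7.2 with KCl and MgCl2, 1 h at room temperature. ATP was read by Kinase-Glo luminescence; data normalized to uninhibited and no-enzyme controls.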
FBPA Giardia inh: Giardia lamblia aldolase inhibition | A8B2U2 | purified Giardia FBPA | Potency, µM (highest dose often 59.6 µM), for the others: at the highest dose activity, negative = inhibition, actives largely listed as inhibitors | 290,000 compounds, 0.71% hits | AID 2451; note: potency is the fitted concentration of half-maximal effect; % is set by controls: 0 for no effect and ±100 for the full control effect; nearly all actives have a fitted effect of over 55% in size
Target sequence (A8B2U2 whole entry, looked up): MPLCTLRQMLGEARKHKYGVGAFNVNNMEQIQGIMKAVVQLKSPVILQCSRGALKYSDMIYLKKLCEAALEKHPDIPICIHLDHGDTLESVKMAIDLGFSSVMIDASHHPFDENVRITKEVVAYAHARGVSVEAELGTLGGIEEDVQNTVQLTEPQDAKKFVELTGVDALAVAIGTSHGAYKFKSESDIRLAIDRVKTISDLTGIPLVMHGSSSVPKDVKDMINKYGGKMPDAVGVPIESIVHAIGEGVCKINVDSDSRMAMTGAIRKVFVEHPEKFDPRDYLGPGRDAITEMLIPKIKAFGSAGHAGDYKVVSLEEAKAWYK
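Giardia FBPA (40 nM reagent) was preincubated 10 min at RT with compound (up to 57.5 uM final), then substrate plus GAPDH/TPI/NAD/arsenate coupling system with diaphorase/resazurin was added; resorufin fluorescence (525/598 nm) was read after 20 min.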
Shiga toxin inh: Shiga toxin inhibition; Vero cells, Shiga toxin protein synthesis inhibition reporter; inhibition, % at 38.7 µM; 290,000 compounds, 9.2% hits; AID 2315; in the data active = inhibition mostly above about 28%, no sharp cut-off; inactive = mostly below about 43%; note: 0% is about no effect
Starred values were filed as active, the others as inactive; [ ] = another dose, or the depositor's remark. Unless noted, calls come from the whole dose curve; as a rule, active = well fitted curve in the direction sought with a large enough effect; inconclusive = small, poorly fitted or top-dose-only effect, or another doubt; inactive = no such curve, though single readings can be large; an effect the other way counts as inactive or inconclusive.

CN(C)c1ncc2ncc(=O)n(CCC#N)c2n1 was read as TbPYK inhibitor -4.0% and FBPA Giardia inh -0.1%.
For CCOC(=O)C1CCC(CN(Cc2ccc(Cl)cc2)S(=O)(=O)c2ccc(Br)cc2)CC1 (stereo not drawn) the results were TbPYK inhibitor -1.3% and Sm TGR block 2.9%.
`O=C(CNC(=O)c1ccccc1Cl)OCc1cc(=O)n2nc(C3CC3)sc2n1` gave TbPYK inhibitor -1.6% and Sm TGR block -2.9%.
`COc1ccc(NC(=O)C2(C)CCN2CCOc2ccc(C)cc2)cc1OC` (stereo not drawn) gave TbPYK inhibitor 3.6%.
`Cc1nc2oc3ccccc3c(=O)c2cc1C(=O)O` gave TbPYK inhibitor -15.4%, Cycloheximide cs 0.5, Sm TGR block 7.6%, LmPK inh -11.5%, FBPA Giardia inh 11.6% and Shiga toxin inh 17.3.
Screening CCc1cc(C(=O)Cc2nc3ccccc3[nH]2)c(O)cc1O returned TbPYK inhibitor -12.6%, Cycloheximide cs 39.6*, Sm TGR block 3.7%, LmPK inh -0.2%, FBPA Giardia inh -6.1% and Shiga toxin inh 142.6*.
For CC[C@@]1(c2cccc(C)c2)C(=O)N(C(=O)OC)N1C(=O)OC the results were TbPYK inhibitor -13.1%, Cycloheximide cs 5.9, Sm TGR block 1.58µM*, LmPK inh 0.5%, FBPA Giardia inh 5.4% and Shiga toxin inh 2.7.
Screening O=C(O)c1ccc2c(=O)n3cc(C(=O)c4ccccc4O)cc(Cl)c3nc2c1 returned TbPYK inhibitor -11.0%, Cycloheximide cs 34.1*, Sm TGR block -4.4%, LmPK inh 14.4%, FBPA Giardia inh inconclusive and Shiga toxin inh -1.6.
Screening CC(C)c1ccc(/C=C2\SC(=O)N(CC(=O)NCCCn3ccnc3)C2=O)cc1 returned TbPYK inhibitor -2.8%, Cycloheximide cs 39.1*, Sm TGR block -10.6%, LmPK inh -0.9%, FBPA Giardia inh 7.0% and Shiga toxin inh 69.4*.
For O=C(C1=C(O)C(=O)N(c2ncccn2)C1c1cccc(Cl)c1)c1ccco1 (stereo not drawn) the results were TbPYK inhibitor -0.5%, Cycloheximide cs 8.3, Sm TGR block 44.7µM*, LmPK inh 0.9%, FBPA Giardia inh inconclusive and Shiga toxin inh 18.0.
Screening COCCNc1nc(-c2cc(C)c(C)cc2C)cs1 returned TbPYK inhibitor 3.6%, Cycloheximide cs 20.3*, Sm TGR block -2.5%, LmPK inh 0.9%, FBPA Giardia inh -10.9% and Shiga toxin inh 72.6*.
Screening O=C(N/N=C/c1ccccc1O)C(=O)N1CCCCCC1 returned TbPYK inhibitor 0.7%, Cycloheximide cs 20.1*, Sm TGR block -1.7%, LmPK inh -9.3% and Shiga toxin inh 20.6.
`CC1CCc2c(sc3nnn(Cc4ccccc4)c(=O)c23)C1` (stereo not drawn) gave TbPYK inhibitor -8.5% and Sm TGR block 0.4%.
`COc1ccc([C@]23Cc4cc(OC)c(OC)cc4C(O2)c2c(cc(C)oc2=O)O3)cc1` gave Cycloheximide cs 1.1, Sm TGR block 7.08µM*, LmPK inh 0.7%[11.5 µM], FBPA Giardia inh -3.7%[12.9 µM] and Shiga toxin inh inactive.
Screening Cc1cc(Cl)ccc1OCC(=O)NCc1ccncc1 returned TbPYK inhibitor 7.7%, Cycloheximide cs 30.6, Sm TGR block 9.8%, LmPK inh 0.2% and Shiga toxin inh 55.5.
`CC(=O)Nc1nonc1NC(=O)CSc1nc2ccccc2o1` gave TbPYK inhibitor -6.3%, Cycloheximide cs 4.8, Sm TGR block 0.6%, LmPK inh 7.4%, FBPA Giardia inh -6.6% and Shiga toxin inh -1.9.
COCCN(C(=O)CCc1nnc(Cc2c[nH]c3ccccc23)o1)C(C)C was read as TbPYK inhibitor -16.7%, Cycloheximide cs 3.2, Sm TGR block 20µM*, LmPK inh 0.0%, FBPA Giardia inh 5.1% and Shiga toxin inh 11.4.
Screening COc1ccc(Cl)cc1NC(=O)CCS(=O)(=O)c1ccc(C)cc1 returned TbPYK inhibitor -4.1%, Cycloheximide cs -2.5, Sm TGR block -21.5%, LmPK inh -2.5%, FBPA Giardia inh -5.1% and Shiga toxin inh -1.1.
COc1ccc2c3c(c(=O)oc2c1)C1O[C@](c2ccsc2)(Cc2ccccc21)O3 was read as Cycloheximide cs 6.9, Sm TGR block inconclusive, LmPK inh -8.5%[11.5 µM], FBPA Giardia inh -1.3%[12.9 µM] and Shiga toxin inh inactive.
Screening COC(=O)c1c(NC(=O)c2cc(=O)c3cc(C)cc(C)c3o2)sc2c1CCC2 returned TbPYK inhibitor -2.0% and Sm TGR block 5.0%.
O=C(NC(=S)Nc1cc(-c2nc3ccccc3[nH]2)ccc1Cl)c1ccc2c(c1)OCO2 was read as TbPYK inhibitor -1.5%, Cycloheximide cs 69.8*, Sm TGR block 1.2%, LmPK inh -10.0%, FBPA Giardia inh 0.2% and Shiga toxin inh 78.1*.
Screening CCCCCC(=O)NC(=S)Nc1ccc(NC(=O)c2ccco2)cc1 returned TbPYK inhibitor -3.5%, Cycloheximide cs -0.8, Sm TGR block -31.0%, LmPK inh 3.3%, FBPA Giardia inh 1.3% and Shiga toxin inh 10.1.
Screening O=C(NCc1ccco1)c1ccc2[nH]c(=O)c(=O)[nH]c2c1 returned TbPYK inhibitor -0.1%, Cycloheximide cs -3.9, Sm TGR block -31.5%, LmPK inh 6.3%, FBPA Giardia inh -6.9% and Shiga toxin inh -5.3.
`CC1CCCN(c2ccc(C(=O)NCC3CCCO3)cn2)C1` (stereo not drawn) gave TbPYK inhibitor -24.6%, Cycloheximide cs 24.8*, Sm TGR block -10.5%, LmPK inh -4.4%, FBPA Giardia inh -2.9% and Shiga toxin inh 52.1.
Screening Cc1ccc(Oc2ncc(-c3ccc(Cl)cc3)cn2)cc1 returned TbPYK inhibitor 1.4%, Cycloheximide cs 6.2, Sm TGR block 13.6%, LmPK inh -1.5%, FBPA Giardia inh 2.3% and Shiga toxin inh -23.6.
Screening Cc1cc(C)nc(N/N=C/c2cc(Br)ccc2O)n1 returned TbPYK inhibitor 4.9%, Cycloheximide cs 27.7*, Sm TGR block 4.4%, LmPK inh 1.4%, FBPA Giardia inh -24.6% and Shiga toxin inh 39.3.
Screening CC(C)=CCC1=C(OCC(=O)O)C(=O)c2ccccc2C1=O returned TbPYK inhibitor -9.0%, Cycloheximide cs 5.2, Sm TGR block 10µM*, LmPK inh 8.5%, FBPA Giardia inh 1.26µM* and Shiga toxin inh 33.6.
For CC1CCN(S(=O)(=O)c2ccc3nc(Nc4cccc(F)c4)ccc3c2)CC1 the results were TbPYK inhibitor -4.6% and Sm TGR block 10.4%.
COc1cc(/C=N/Nc2cccc3cccnc23)cc(OC)c1O was read as TbPYK inhibitor inconclusive, Cycloheximide cs 34.5*, Sm TGR block -14.1%, LmPK inh inconclusive, FBPA Giardia inh -27.3% and Shiga toxin inh 68.9*.
